We go through 30 molecules from PubChem BioAssay (NCATS).

Results filed as inconclusive are left out. Calls of active or inactive are those of the source. Calls come from the whole dose curve; as a rule, active = well fitted cell-killing curve with a large enough effect; inconclusive = small, poorly fitted or top-dose-only effect, or effect the other way; inactive = no such curve, though single readings can be large or run the other way.
Potency is the fitted concentration of half-maximal effect.

This assay can be described thus: Quantitative High-Throughput drug screen in 47 multiple myeloma cell lines against the NCATS MIPE library collection: MM1R_ATCC cell viability assay (AID 1918981). Note: nearly all actives have a fitted effect of over 35% in size. As to conditions: MM1R multiple myeloma cells, CellTiter-Glo viability, 48 h; series mostly up to 45.8 µM; viability (% of control): at the top concentration. Summed up: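 Readout: median RLU from CellTiter-Glo after 5 min at room temperature. Preceding step was 48 h drug treatment of 500 cells/well at 37 °C, 5% CO2, with DMSO-only and media-only control wells.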
Take `CC(C)=CCCC(C)=CCCC(C)=CCCC(C)=CCCC(C)=CCCC(C)=CCCC(C)=CCCC(C)=CCCC(C)=CCO`: the “viability (% of control)” value is 124% (inactive). The same measure, in the same setting: then `CCCCC[C@H](O)C=C[C@H]1[C@H](O)CC(=O)[C@H]1CCCCCCC(=O)O`, with 110% (inactive); and `OC[C@H]1O[C@@H](O[C@H]2[C@@H](O)[C@@](O)(CO)O[C@@H]2CO)[C@H](O)[C@@H](O)[C@@H]1O`, with 102% (inactive); and `CCNC(=O)Nc1ccc(Oc2ncnc(N)c2C=NOC)cc1Cl`, with 105% (inactive). On the same count and under the same terms, the result for `CCCCCCCCCCCCCCCC(=O)O[C@H]1[C@@H](O)[C@@H](O)[C@@H]([C@H](NC(=O)[C@@H]2C[C@@H](CCC)CN2C)[C@H](C)Cl)O[C@@H]1SC` reads 103% (inactive). In the case of `COc1ccc(CCC(=O)Nc2nc3ccc(Cl)cc3s2)cc1OC`, the “viability (% of control)” value was 101% (inactive). As to `CC(C)CNc1ccnc(NCc2csc(-c3ccccc3)n2)n1`, the Potency is 18.7 µM (active).

As for `NS(=O)(=O)c1cc(Cl)c(Cl)c(S(N)(=O)=O)c1`, the “viability (% of control)” value was 125% (inactive).

Turning to `O=C(Nc1ncc(SCCN2CCCC2)s1)[C@]1(c2ccc(S(=O)(=O)C3CC3)cc2)C[C@@H]1C1CCCCC1`, the Potency was 16.6 µM (active). Consider `COc1ccc(Cn2ccc3ccc(C(=O)NO)cc32)cc1`, for which the “viability (% of control)” value was 89.4% (inactive).

As to `COc1cc(F)c(C(C)C)cc1-c1ccc(C(F)(F)F)cc1CN1C(=O)O[C@H](c2cc(C(F)(F)F)cc(C(F)(F)F)c2)[C@@H]1C`, the Potency is 0.296 µM (active).

For the molecule `CC(C)C[C@@H](C(=O)N[C@H](C(=O)OC1CCCC1)c1ccccc1)[C@H](O)C(=O)NO`, the Potency was 18.7 µM (active). Same read-out and setting: the result for `CCCCC(C)(C)[C@H](O)C=C[C@H]1[C@H](O)CC(=O)[C@H]1CC=CCCCC(=O)O` reads 18.7 µM (active). For the molecule `O=C(O)CCC=CCC[C@@H]1[C@H](N2CCCCC2)[C@@H](O)C[C@@H]1OCc1ccc(-c2ccccc2)cc1`, the “viability (% of control)” value is 103% (inactive).

For the molecule `Cc1csc(-c2nnc(Nc3ccc(Oc4ncccc4-c4ccnc(N)n4)cc3)c3ccccc23)c1`, the Potency is 20.9 µM (active). Same read-out and setting: then `O=C(Nc1cccc(C(F)(F)F)c1)Nc1cc(S(=O)(=O)NC2CC2)ccc1-c1ccsc1`, with 20.9 µM (active); and `O[C@@H](COc1cccc2ncccc12)CN1CCN(C2c3ccccc3[C@@H]3[C@H](c4ccccc42)C3(F)F)CC1` (stereo not given in full), with 18.7 µM (active); and `CCN1C[C@H](C)n2c(c(O)c3c(=O)n(Cc4ccc(F)c(Cl)c4)nc(C(=O)NC)c32)C1=O`, with 3.32 µM (active). Still for that read-out and setting: then `CN1CC(=O)NC1=NC(=O)Nc1cccc(Cl)c1`, with 18.7 µM (active).

On to `C[C@@H]1CC=CC=CC=CC=C[C@@H](O[C@@H]2O[C@H](C)[C@@H](O)[C@H](N)[C@H]2O)C[C@@H]2O[C@](O)(C[C@@H](O)C[C@@H]3O[C@@H]3C=CC(=O)O1)C[C@H](O)[C@@H]2C(=O)O`, for which the Potency was 14.8 µM (active). Same read-out and setting: the result for `N#CC(=C1Nc2ccccc2S1)c1ccnc(OCc2ccc(CN3CCOCC3)cc2)n1` reads 14.8 µM (active).

Turning to `CC1(C)[C@H]2CC[C@]3(C)[C@@H](C(=O)C=C4[C@@H]5C[C@@](C)(C(=O)O)CC[C@]5(C)CC[C@]43C)[C@@]2(C)CC[C@@H]1O`, the “viability (% of control)” value was 96.2% (inactive). Take `COc1ccc2cc1Oc1ccc(cc1)C[C@H]1c3cc(c(OC)cc3CCN1C)Oc1c(OC)c(OC)cc3c1[C@H](C2)N(C)CC3`: the Potency is 13.2 µM (active).

As to `O=C(Nc1cccc(Cl)c1)Nc1ncc(CCNc2ncnc3ccsc23)s1`, the Potency is 5.9 µM (active). As to `COC1CCC(C(=O)c2ccc3nc4c(cc3c2)CCCO4)CC1` (stereo not given), the Potency was 18.7 µM (active).

Consider `C=C1[C@H](n2cnc3c(=O)[nH]c(N)nc32)C[C@H](O)[C@H]1CO`, for which the Potency is 5.9 µM (active). For the molecule `Cc1ccc(C2=Nc3ccc(Cl)cc3OC2)cc1`, the “viability (% of control)” value was 100% (inactive). Consider `CC1(C)C(N(O)C(=O)Nc2ccc(Cl)cc2)N(c2ccc(Cl)cc2)C(=O)N1CC(=O)NN=CC=Cc1ccc([N+](=O)[O-])o1` (stereo not given), for which the Potency was 5.26 µM (active).

For the molecule `NCC1CCC(C(=O)O)CC1` (stereo not given), the “viability (% of control)” value was 102% (inactive).

`Fc1ccc(CNc2ncnc3ccc(F)cc23)cc1`: the Potency was 10.5 µM (active).
